Rows were chosen to be rich in hits. Some 4.1% of all compounds tested hit in one or more screens of this group.
DAX1 inh-1: DAX1 (NR0B1) inhibitors on StAR promoter, primary screen, cell-based, luminescence, SF-1 (NR5A1), full-length DAX-1; AID 652010, 2013; 370,000 tested, 1.1% active; HEK293T StAR-luciferase reporter, SF-1/DAX-1 repression relief; inhibition, % at 6.8 µM;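 active = inhibition above the mean over all tested compounds plus 3 SD, cut at about 3.6% in these data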;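 also: 0% = DAX-1 cells with DMSO and 100% = cells lacking DAX-1 with DMSO; higher inhibition means more luminescence from relief of DAX-1 repression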
hgDAF12 agonist: H. glycines DAF-12 receptor agonists, primary screen, cell-based, luminescence, HEK293, GAL4 fusion, UAS-luciferase; activation, % at 6.8 µM; Nuclear hormone receptor DAF-12 (Heterodera glycines), GAL4 fusion; 370,000 tested, 1.8% active; HEK293 GAL4-hgDAF12 UAS-luciferase reporter, agonist luminescence; normalized to butyrate control;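 active = activation above a cutoff set at the mean of all screened compounds plus 3 SD, cut at about 10% in these data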;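 also: 0% = DMSO wells and 100% = sodium butyrate wells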
ssDAF12 agonist: S. stercoralis DAF-12 nuclear receptor activators, primary screen, cell-based, luminescence, HEK293, GRIP1 co-expression, lit1-tk-luc. AID 652126, 2013. activation, % at 6.8 µM. HEK293 ssDAF-12/GRIP1 lit1-tk-luc reporter; % of 3 µM dafachronic acid response. 370,000 tested, 1% active. Nuclear hormone receptor DAF-12 (Strongyloides stercoralis);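 active = activation above the mean over all tested compounds plus 3 SD, cut at about 0.9% in these data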;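 also: 0% = DMSO-only wells and 100% = 3 µM delta7-dafachronic acid wells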
hcDAF-12 act: H. contortus DAF-12 nuclear receptor activators, primary screen, cell-based, luminescence, HEK293, lit1-tk-luc reporter. activation, % at 6.8 µM. HEK293 hcDAF-12 lit1-tk-luc reporter; 0% DMSO, 100% Δ7-dafachronic acid. 370,000 tested, 1.4% active;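 active = activation above the mean of all tested compounds plus 3 SD, cut at about 5.5% in these data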;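 also: 100% = response to 3 µM Δ7-dafachronic acid high control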
DAX1 inh-2: DAX1 (NR0B1) inhibitors, primary screen, cell-based, HEK293, Gal4-DAX1, luciferase luminescence; Nuclear receptor subfamily 0 group B member 1 (Homo sapiens), P51843; HEK293 Gal4-DAX1 luciferase reporter; inhibition, % at 6.75 µM; 340,000 tested, 0.99% active; AID 504766, 2011;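 active = inhibition above the mean over all tested compounds plus 3 SD, cut at about 4.2% in these data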;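 also: 0% = DAX1-transfected cells with DMSO and 100% = empty-vector control cells with DMSO; inhibition shows as a rise in luminescence from relieved DAX1 repression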
Target sequence (P51843 207-470 limits assumed): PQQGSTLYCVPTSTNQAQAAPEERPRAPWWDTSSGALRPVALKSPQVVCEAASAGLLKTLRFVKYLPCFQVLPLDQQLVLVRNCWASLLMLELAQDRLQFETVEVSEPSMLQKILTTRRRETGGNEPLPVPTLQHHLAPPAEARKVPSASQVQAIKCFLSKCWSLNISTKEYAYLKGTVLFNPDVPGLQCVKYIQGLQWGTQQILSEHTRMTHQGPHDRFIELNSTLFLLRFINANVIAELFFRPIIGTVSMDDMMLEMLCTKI
An asterisk follows results filed as active; . = not tested or not shown.

SMILES	DAX1 inh-1	hgDAF12 agonist	ssDAF12 agonist	hcDAF-12 act	DAX1 inh-2
Cc1ccc(OC(C)C(=O)Nc2ccccc2C(=O)N2CCOCC2)cc1 (stereo not drawn)	-1	1	-1	-2	-1
COc1ccc(N2CCN(C(=O)c3ccc4c(c3)NC(=O)C(CSCc3ccccc3F)N4)CC2)cc1 (stereo not drawn)	0	-1	-1	0	1
COc1ccc(-n2cc(COC(=O)NCCc3c[nH]c4ccccc34)nn2)cc1	-1	0	-2	0	.
COc1ccc(C2/C(=C(\O)c3cccc(OC)c3)C(=O)C(=O)N2c2ccccn2)cc1 (stereo not drawn)	-1	1	-1	-1	6.8*
O=C(CCNC(=O)c1ccc(Cl)cc1)Nc1c(F)c(F)cc(F)c1F	0	2	-1	1	0
NC(CSC(c1ccccc1)(c1ccccc1)c1cccc2ccccc12)C(=O)O (stereo not drawn)	.	.	.	.	4.5*
O=c1ccn(-c2ccccc2)[nH]1	0	3	-1	0	4.4*
O=C(COC(=O)c1ccccc1-n1cnnn1)c1ccccc1	0	1	-1	3	1
O=C(NCCc1ccccc1)c1noc2c1CCCCC2	4.3*	12*	-1	2	3
c1ccc(CSc2ccc(-c3ccccn3)nn2)cc1	3	12*	0	5	1
Cc1cc(N2O[C@]34C=C[C@]25C[C@@H](O)CC[C@]5(C)C3CC[C@]2(C)[C@@H]([C@H](C)/C=C/[C@H](C)C(C)C)CC[C@H]24)no1 (stereo partly drawn)	1	3	1.0*	5	0
COC(=O)C1CN(Cc2ccc(Cl)cc2)CCS(=O)(=O)N1Cc1cn(Cc2ccccc2)nn1 (stereo not drawn)	-1	0	-1	-1	.
O=C(Nc1cccc(-c2csc(Nc3ccc(Cl)cc3)n2)c1)c1ccccc1	-1	-1	-1	3	1
COc1cc(NS(=O)(=O)c2ccc(NC(=S)NC(=O)c3ccco3)cc2)nc(OC)n1	0	1	-1	0	4.7*
O=C(Nc1ccccc1Br)c1cc(=O)c2ccccc2o1	2	11*	1	1	4
Cc1ccc(NC(=O)C2CC2c2ccccc2)c([N+](=O)[O-])c1 (stereo not drawn)	1	5	-1	2	6.0*
COc1cc(OC)cc(C(=O)NNC(=O)CN2C(=O)NC(C)(c3ccc(C)cc3)C2=O)c1 (stereo not drawn)	0	1	-1	-1	4.4*
N=c1oc2ccc(Cl)cc2cc1C(=O)Nc1ccc(F)cc1	1	5	0	4	5.5*
O=C(Nc1cccc([N+](=O)[O-])c1)C(=O)N1CCCCC1	2	13*	-1	3	3
CC1CCN(C(=O)CSc2nnc(-c3ccco3)o2)CC1	0	-2	-1	2	-1
Fc1ccc2nc(Nc3nc4c(F)cc(F)cc4s3)sc2c1	0	1	1	4	0
COc1ccc(CNc2cccnc2Cl)cc1	0	11*	0	1	.
Cc1ccc(NC(=O)c2noc3c2CCCCC3)cc1C	4.0*	9	0	4	4
CNC(=O)C1=C(C)Nc2nc3ccccc3n2C1c1ccc(F)cc1 (stereo not drawn)	0	3	-1	-1	2
CC(C)CCOCC(=O)Nc1cccc(C(=O)O)c1	3	12*	0	4	-2
SMILES	DAX1 inh-1	hgDAF12 agonist	ssDAF12 agonist	hcDAF-12 act	DAX1 inh-2
COC(=O)[C@]12C[C@H](CC(=O)NCCCCc3ccccc3)C(=O)N(Cc3ccc(Cl)cc3Cl)C1=C[C@H](C(C)(C)C)O[C@@H]2C	-1	4	-1	-2	.
CC(=O)c1ccc(NC(=O)Nc2cccc3ccccc23)cc1	3.7*	4	0	-1	1
O=[N+]([O-])c1cccc(NC(=S)N2CCCC2)c1	-1	0	-1	0	1
Cc1cc(C)n2nc(C(=O)OCC(=O)N(C)C3CCCCC3)nc2n1	0	0	-1	0	0
O=C(/C=C/c1ccccc1)Nc1ccc(N2CCCCC2)cc1	2	13*	0	1	0
Cc1ccsc1S(=O)(=O)n1c(CN2CCOCC2)nc2ccccc21	0	-6	-1	-1	.
NNC(=O)c1oc2ccccc2c1-n1cccc1	0	2	0	-2	0
Cc1nc(C(=O)NCC(=O)c2ccccc2)c(C(F)(F)F)o1	0	1	-1	0	2
CCN(CC)C(=O)CC[C@@H]1CC[C@]2(CCCN(S(=O)(=O)c3ccccc3)C2)O1	2	-3	-1	-3	.
Cc1sc(NC(=O)c2ccco2)c(CN2CCCCC2)c1C	0	4	-1	-1	0
COC(=O)c1cc(NC(=O)/C=C/c2ccccc2)ccc1O	1	11*	-1	1	.
CC(=O)c1cccc(NC(=S)NC(=O)c2ccccc2)c1	1	12*	-1	0	1
Cn1c(=O)[nH]c(=O)c2c1nc(CN1CCN(c3cccc(Cl)c3)CC1)n2CCc1ccccc1	0	0	-2	-2	0
CC1CC(C(O)c2ccccn2)C(=O)C(C(O)c2ccccn2)C1 (stereo not drawn)	0	0	2.0*	-2	-1
O=C(NC1CCCCN(Cc2cccc(F)c2)C1=O)c1cccc(C(F)(F)F)c1 (stereo not drawn)	0	2	-1	2	.
CCN(CC)S(=O)(=O)c1ccc(NC(=O)c2ccc(Cl)nc2)cc1	-1	-4	-2	-3	-1
COc1ccc(-c2nc(-c3ccc(C(=O)O)cc3)no2)cc1	3.9*	12*	0	6.9*	0
Fc1ccccc1-c1nc(-c2ccncc2)no1	1	10	1.1*	4	4.8*
CC[C@]12c3[nH]c4ccc(Cl)cc4c3CCN1C(=O)[C@@H](CC(=O)NC/C=C(\C)CCC=C(C)C)C[C@@H]2C(=O)N1CCN(C(=O)c2ccco2)CC1	-1	0	2.1*	-2	-1
COc1ccc(-c2csc(NC(=O)C3=COCCO3)n2)c(OC)c1	3.9*	5	0	0	0
COc1ccc(NC(=O)c2ccccc2O)c(OC)c1	3	9	1	5.8*	3
CCCCC(=O)OCc1nc2ccccc2s1	0	3	0	4	2
c1ccc2[nH]c(NN=C3CCCCCC3)nc2c1	1	2	0	5	1
COc1cc(/C=N/Nc2ccc(C(=O)O)cc2)cc(OC)c1OC	2	3	-1	3	4.3*
Cc1cc(N2CCOCC2)ccc1/C=C1\SC(=O)N(C(C)C)C1=O	0	4	-2	0	5.6*

Assay outcomes from PubChem BioAssay.
